Assay outcomes as filed in PubChem BioAssay.
PHOSPHO1 block: inhibitors of human PHOSPHO1 phosphatase; Q8TCT1; recombinant PHOSPHO1, absorbance phosphatase assay; inhibition, % at 13.3 µM; 1.1% of 290,000 active; AID 1565; in the data active = inhibition above about 60%
A3A deaminase: blocks human APOBEC3A ssDNA deamination; recombinant A3A, FAM/TAMRA ssDNA deamination fluorescence; P31941; 0.41% of 330,000 active; inhibition, % at 20 µM; AID 493011;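 active = at least 40% inhibition at 20 µM here, with at most 30% in a related deaminase screen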;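 also: plate controls were A3A with DMSO for no effect and wells lacking A3A enzyme for full effect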
Target sequence (P31941 whole entry, looked up): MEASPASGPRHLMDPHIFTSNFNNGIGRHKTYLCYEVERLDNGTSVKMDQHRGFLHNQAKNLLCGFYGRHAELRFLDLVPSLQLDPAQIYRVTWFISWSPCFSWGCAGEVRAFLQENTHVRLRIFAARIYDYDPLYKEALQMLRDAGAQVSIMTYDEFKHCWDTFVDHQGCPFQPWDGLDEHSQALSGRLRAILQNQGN
A3G deaminase: inhibitors of human APOBEC3G DNA deaminase. recombinant A3G, ssDNA deamination FAM/TAMRA fluorescence. AID 493012. 0.28% of 330,000 active. inhibition, % at 20 µM;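 active = inhibition of at least 40% at 20 µM, with no more than 30% in the related APOBEC3A deaminase screen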;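 also: plate controls were DMSO wells with A3G for no effect and wells lacking A3G enzyme for full effect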
rCAG RNA binder: molecules binding r(CAG) RNA repeats | inhibition, % at 3 µM | r(CAG) RNA repeat, TO-PRO-1 dye displacement fluorescence | 1.3% of 370,000 active;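 active = inhibition above the plate cutoff, the mean of all test compounds on that plate plus 3 SD, cut at about 35% in these data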;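 also: 0% = DMSO alone and 100% = 100 µM mitoxantrone as full dye displacement; higher means more dye released from RNA so lower well fluorescence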
ALR H2O2 inh: inhibitors of human sulfhydryl oxidase ALR; P55789; purified ALR, DTT oxidation, H2O2 HRP-luminol luminescence; inhibition, % (concentration not given with the values); 3.8% of 290,000 active;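 active = mean replicate inhibition above about 79%, with every replicate also reaching it, limit read from the data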
Target sequence (P55789 whole entry, looked up): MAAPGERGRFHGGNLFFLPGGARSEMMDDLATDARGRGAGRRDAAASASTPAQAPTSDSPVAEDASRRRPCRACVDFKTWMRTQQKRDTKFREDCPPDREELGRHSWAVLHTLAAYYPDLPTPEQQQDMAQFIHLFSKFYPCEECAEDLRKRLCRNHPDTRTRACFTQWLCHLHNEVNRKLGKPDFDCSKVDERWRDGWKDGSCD
aDG glyco act: alpha-DG glycosylation activation | Pro5-aDG cells, alpha-DG glycosylation AlphaScreen (IIH6); 0% Pro5, 100% B10-LARGE cell signal | activation, % at 10 µM | 0.22% of 360,000 active | AID 624168;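 active = activation of at least 8% versus controls, or a plate z-score of at least 8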;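 also: Pro5 are CHO cells carrying HIG-tagged alpha-DG that lacks glycosylation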
* marks the source's active call; other numbers are inactive results. In the library only some 5.4% were active in any assay of this set; here they are far more common.

Results for COC(=O)Oc1ccc(/C=C/C(=O)OC(C)C)cc1OC(=O)OC ?
PHOSPHO1 block: -14.8; A3A deaminase: -2.2; A3G deaminase: -8.6; rCAG RNA binder: -1.5; ALR H2O2 inh: 95.1*; aDG glyco act: -0.3

Results for COc1cc(/C(C)=N/NC(=O)Cc2c(C)[nH][nH]c2=O)ccc1O ?
PHOSPHO1 block: -9.7; A3A deaminase: -2.3; A3G deaminase: -1.9; rCAG RNA binder: 0.0; ALR H2O2 inh: 99.2*; aDG glyco act: -0.3

How did O=C(c1cncnc1)N1CCC(n2nnc3ncccc32)CC1 do in these assays?
rCAG RNA binder: 0.2

Results for CCC(C)[C@H](NC(=O)[C@H](Cc1ccccc1)NC(=O)OC(C)(C)C)C(=O)NCc1ccccc1Br (some centres not stated) ?
rCAG RNA binder: 8.0

What do the screens show for `CCOC(=O)C(=O)NNc1cccc(C)c1C`?
PHOSPHO1 block: -4.9; A3A deaminase: 0.5; A3G deaminase: 31.1; rCAG RNA binder: 4.7; ALR H2O2 inh: 98.4*; aDG glyco act: 0.1

How did COc1ccc(C2Nc3ccccc3C(=O)N2NS(=O)(=O)c2ccccc2)c(OC)c1 (configuration not stated) do in these assays?
PHOSPHO1 block: 40.0; A3A deaminase: -2.8; A3G deaminase: -3.1; rCAG RNA binder: 7.3; ALR H2O2 inh: -1.2; aDG glyco act: -0.2

How did N#C/C(=C/c1ccc(F)cc1)S(=O)(=O)c1ccccc1 do in these assays?
PHOSPHO1 block: 27.7; A3A deaminase: -3.1; A3G deaminase: 0.6; rCAG RNA binder: 3.7; ALR H2O2 inh: -18.6; aDG glyco act: -0.2

How did COC(=O)c1ccc2c(c1)C(C)(C)C(/C=C/c1ccccc1O)=[N+]2C do in these assays?
PHOSPHO1 block: 41.7; A3A deaminase: 24.4; A3G deaminase: 9.9; rCAG RNA binder: -36.7; ALR H2O2 inh: 87.2*; aDG glyco act: -0.5

How did C=CCn1c(-c2ccoc2C)n[nH]c1=S do in these assays?
PHOSPHO1 block: 80.9*; A3A deaminase: -4.7; A3G deaminase: -6.9; rCAG RNA binder: 2.6; ALR H2O2 inh: 4.2; aDG glyco act: -0.1

Results for NC(=O)[C@@H]1CCNc2c(I)cc([N+](=O)[O-])cc2C(=O)N[C@@H](CCC(=O)O)C(=O)N[C@@H](CO)C(=O)N1 ?
PHOSPHO1 block: -3.8; A3A deaminase: 33.8; A3G deaminase: -4.1; ALR H2O2 inh: 3.2; aDG glyco act: 0.0

Results for O=C(NCC1CCCO1)c1ccccc1NS(=O)(=O)c1cc([N+](=O)[O-])ccc1Cl (configuration not stated) ?
A3A deaminase: -1.2; A3G deaminase: -6.2; rCAG RNA binder: 23.8; aDG glyco act: 0.1

Results for O=C(N/N=C/c1ccc(OCc2ccccc2)cc1)c1cc[n+](Cc2ccccc2)cc1 ?
PHOSPHO1 block: 1.1; A3A deaminase: 0.7; A3G deaminase: -10.5; rCAG RNA binder: 11.6; ALR H2O2 inh: -21.5; aDG glyco act: -0.3

How did COc1cc(/C=C/C(=O)O)cc(S(=O)(=O)NC2CCCC2)c1OC do in these assays?
PHOSPHO1 block: 13.9; A3A deaminase: 0.2; A3G deaminase: -5.5; rCAG RNA binder: 5.5; ALR H2O2 inh: 0.1; aDG glyco act: 0.0

How did Cc1ccc(C(=O)N(c2ccccn2)C(C)c2ccco2)cc1C (configuration not stated) do in these assays?
PHOSPHO1 block: 16.2; A3A deaminase: 0.7; A3G deaminase: 9.6; rCAG RNA binder: -7.4; ALR H2O2 inh: 97.1*; aDG glyco act: -0.1

What do the screens show for `COc1ccc(NC(=O)CSc2nnc(-c3ccccn3)n2Cc2ccco2)cc1OC`?
PHOSPHO1 block: 25.4; A3A deaminase: 0.9; A3G deaminase: -0.2; rCAG RNA binder: -5.4; ALR H2O2 inh: 97.2*; aDG glyco act: 0.1

What do the screens show for `COc1ccccc1/C=C/CN1CCC(Oc2cc(C(=O)NC3CC3)ccc2OC)CC1`?
PHOSPHO1 block: 64.9*; A3A deaminase: -2.7; A3G deaminase: -1.9; rCAG RNA binder: -6.6; ALR H2O2 inh: -3.7; aDG glyco act: 0.0

Results for O=C(C1CCCCC1)N1CCN=C1SCc1cccc([N+](=O)[O-])c1 ?
PHOSPHO1 block: 57.0; A3A deaminase: -16.0; A3G deaminase: -6.1; rCAG RNA binder: -3.4; ALR H2O2 inh: 99.6*; aDG glyco act: 0.0

What do the screens show for `CCN(CC)c1ccc(NC(=O)CN2CCN(S(=O)(=O)c3cc(Cl)ccc3OC)CC2)cc1`?
PHOSPHO1 block: 93.0*; A3A deaminase: 7.5; A3G deaminase: 5.7; rCAG RNA binder: -4.6; aDG glyco act: 1.6
